Test results: PubChem BioAssay (NCI)
About 83,000 compounds went through this panel and 20% of them were active in at least one assay; those are over-represented in the sample as a whole.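 Assay: single dose, 48 h. Readout: percent growth (0 = no net growth; negative = cell death). Active: <10.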 Unmarked numbers belong to inactive results. Calls of active or inactive are those of the source.

Assays:
Assay in all cases: NCI-60 one-dose screen, 48 h (100 = growth as untreated, 0 = no growth, -100 = all killed)
Conditions in all cases: 10 µM
[1] = system: NCI-H23 lung
[2] = system: NCI-H226 lung
[3] = system: NCI-H322M lung
[4] = system: HOP-62 NSCLC
[5] = system: NCI-H460 lung
[6] = system: NCI-H522 lung
[7] = system: A549/ATCC NSCLC
[8] = system: 786-0 renal
[9] = system: COLO 205 colon
[10] = system: DU-145 prostate
[11] = system: K-562 leukemia
[12] = system: MALME-3M melanoma
[13] = system: MDA-MB-231 breast
[14] = system: RXF 393 renal
[15] = system: SF-268 CNS
[16] = system: SF-295 CNS
[17] = system: SF-539 CNS
[18] = system: UACC-257 melanoma
[19] = system: M14 melanoma
[20] = system: HOP-92 NSCLC

Compound O=C1C=C(Nc2ccc([N+](=O)[O-])cc2)c2ccccc2C1=O has a growth [1] of 30.1%, a growth [2] of 77.6% and a growth [3] of 75.3%. For the same compound, the growth [4] was 51.9%, the growth [5] was 46.4% and the growth [6] was 21.5%. It also gave a growth [7] of 33.3%, a growth [8] of 66.6% and a growth [9] of 105%. It also gave a growth [10] of 68.9%, a growth [11] of 13.2% and a growth [12] of 51.6%. It also gave a growth [13] of 22.5%, a growth [14] of 69.2% and a growth [15] of 55.6%. For the same compound, the growth [16] was 53.1%, the growth [17] was 36.8% and the growth [18] was 48.8%. The growth [19] was 13.3%.

For COC(=O)c1ccccc1Br, the growth [1] was 107%, the growth [2] was 104% and the growth [3] was 95.6%. The growth [4] was 77.9%, the growth [5] was 107% and the growth [6] was 94.2%. The growth [7] was 103%, the growth [8] was 97% and the growth [9] was 116%. The growth [10] was 102%, the growth [11] was 111% and the growth [12] was 98.5%. It also gave a growth [13] of 112%, a growth [14] of 110% and a growth [15] of 101%. It also gave a growth [16] of 95.1%, a growth [17] of 102% and a growth [18] of 114%. It also gave a growth [19] of 88.9%.

In the case of CCOc1ccc(I)cc1, the growth [1] is reported as 96.7%, the growth [2] is reported as 103% and the growth [3] is reported as 120%. The growth [4] was 107%, the growth [5] was 108% and the growth [6] was 105%. The growth [7] was 104%, the growth [8] was 109% and the growth [9] was 111%. The growth [10] was 105%, the growth [11] was 119% and the growth [12] was 108%. The growth [13] was 102%, the growth [14] was 107% and the growth [15] was 96.4%. The growth [16] was 113%, the growth [17] was 97.8% and the growth [18] was 104%.

COc1nc(N)nc2c1ncn2C1OC(CO)CC1O (centres undefined) gave a growth [1] of 103%, a growth [2] of 103% and a growth [3] of 96.8%. For the same compound, the growth [4] was 100%, the growth [5] was 115% and the growth [6] was 106%. It also gave a growth [7] of 111%, a growth [8] of 95.4% and a growth [9] of 104%. For the same compound, the growth [10] was 110%, the growth [11] was 101% and the growth [12] was 100%. For the same compound, the growth [13] was 112%, the growth [14] was 112% and the growth [15] was 108%. For the same compound, the growth [16] was 113%, the growth [17] was 45.6% and the growth [18] was 111%. It also gave a growth [19] of 104%.

Compound Oc1ccccc1-c1nnco1 has a growth [1] of 94.9%, a growth [2] of 93.1% and a growth [3] of 89.9%. The growth [4] was 81.5%, the growth [5] was 104% and the growth [6] was 91%. It also gave a growth [7] of 98.9%, a growth [8] of 90.6% and a growth [9] of 103%. For the same compound, the growth [10] was 99.7%, the growth [11] was 75.4% and the growth [12] was 96.2%. The growth [13] was 84.4%, the growth [14] was 74% and the growth [15] was 65.4%. For the same compound, the growth [16] was 112%, the growth [17] was 89.9% and the growth [18] was 97.3%.

With CCOC(=O)Nc1cc2c(c(N)n1)N=C(c1ccccc1)CO2 the growth [1] was 34.8%, the growth [2] was 39.6% and the growth [3] was 15.3%. For the same compound, the growth [4] was 50%, the growth [5] was 8.86% (active) and the growth [6] was -13.9% (active). The growth [7] was 23.3%, the growth [8] was 39.1% and the growth [9] was 6.19% (active). It also gave a growth [10] of 10.6%, a growth [11] of 10.1% and a growth [12] of 64.8%. For the same compound, the growth [13] was 13.6%, the growth [14] was 27.3% and the growth [15] was 38.4%. The growth [16] was 17%, the growth [17] was 1.93% (active) and the growth [18] was 86.4%. For the same compound, the growth [19] was 15.4%.

Compound Cc1ccc(C(O)C2CC2)cc1 (centres undefined) has a growth [1] of 103%, a growth [2] of 91.9% and a growth [3] of 97.1%. The growth [4] was 106%, the growth [5] was 103% and the growth [6] was 107%. It also gave a growth [7] of 95.9%, a growth [8] of 103% and a growth [9] of 110%. The growth [10] was 113%, the growth [11] was 98.6% and the growth [12] was 101%. It also gave a growth [13] of 105%, a growth [14] of 102% and a growth [15] of 108%. It also gave a growth [16] of 97%, a growth [17] of 96.7% and a growth [18] of 89.5%. It also gave a growth [19] of 109%.

With COc1cc2cc(c1Cl)N(C)C(=O)C[C@H](OC(=O)[C@H](C)N(C)C(C)=O)[C@]1(C)O[C@H]1[C@H](C)[C@@H]1C[C@@](O)(NC(=O)O1)[C@H](OC)C=C/C=C(\C)C2 the growth [1] was 31.1%, the growth [2] was 3.37% (active) and the growth [3] was 31.5%. The growth [4] was 14%, the growth [5] was 2.87% (active) and the growth [6] was -60.8% (active). The growth [7] was 38.3%, the growth [8] was 10.6% and the growth [9] was -51.3% (active). For the same compound, the growth [10] was -40.4% (active), the growth [11] was -2.18% (active) and the growth [12] was 33.7%. For the same compound, the growth [13] was -13.1% (active), the growth [14] was 13.3% and the growth [15] was 23.5%. The growth [16] was -13.8% (active), the growth [17] was -23.5% (active) and the growth [18] was 12.4%. For the same compound, the growth [19] was -26.2% (active).

For COc1cc(-c2ccc(NC(=O)NC3CC3)c(OC)c2)ccc1NC(=O)NC1CC1, the growth [1] was 98.3%, the growth [2] was 102% and the growth [3] was 110%. For the same compound, the growth [4] was 101%, the growth [5] was 16.2% and the growth [6] was -10.3% (active). It also gave a growth [7] of 26.8%, a growth [8] of 74% and a growth [9] of 103%. The growth [10] was 84.9%, the growth [11] was 31.2% and the growth [12] was 102%. It also gave a growth [13] of 71.1%, a growth [14] of 73% and a growth [15] of 62.8%. It also gave a growth [16] of 75.9%, a growth [17] of 67.2% and a growth [18] of 26.5%. For the same compound, the growth [19] was 75.7%.

For COC(=O)c1ccccc1N(C)C, the growth [1] was 97.7%, the growth [2] was 99.3% and the growth [3] was 104%. It also gave a growth [4] of 89.7%, a growth [5] of 110% and a growth [6] of 99.1%. For the same compound, the growth [7] was 92.7%, the growth [8] was 102% and the growth [9] was 101%. The growth [10] was 108%, the growth [11] was 81.4% and the growth [12] was 101%. It also gave a growth [13] of 112%, a growth [14] of 118% and a growth [15] of 107%. For the same compound, the growth [16] was 98.7%, the growth [17] was 115% and the growth [18] was 103%. The growth [19] was 102%.

CN(C)CCN(Cc1ccccc1)c1ccccc1 was tested, and the growth [1] was 99.8%, the growth [2] was 109% and the growth [3] was 110%. The growth [4] was 107%, the growth [5] was 104% and the growth [6] was 104%. For the same compound, the growth [7] was 106%, the growth [8] was 105% and the growth [9] was 118%. It also gave a growth [10] of 120%, a growth [11] of 81.7% and a growth [12] of 123%. For the same compound, the growth [13] was 91.7%, the growth [14] was 103% and the growth [15] was 114%. The growth [16] was 110%, the growth [17] was 121% and the growth [18] was 126%.

Work on Cc1cc(O)ccc1O yielded a growth [1] of 104%, a growth [2] of 96.1% and a growth [3] of 98.5%. For the same compound, the growth [4] was 89.8%, the growth [5] was 106% and the growth [6] was 82.9%. The growth [7] was 108%, the growth [8] was 75.3% and the growth [9] was 120%. The growth [10] was 114%, the growth [11] was 94.1% and the growth [12] was 101%. The growth [13] was 87.3%, the growth [14] was 112% and the growth [15] was 102%. The growth [16] was 129%, the growth [17] was 95.5% and the growth [18] was 99.5%. For the same compound, the growth [19] was 96.4%.

CC(=O)c1c[nH]c2ccccc12 was tested, and the growth [1] was 106%, the growth [2] was 97.5% and the growth [3] was 101%. It also gave a growth [4] of 95.8%, a growth [5] of 113% and a growth [6] of 92.9%. For the same compound, the growth [7] was 103%, the growth [8] was 103% and the growth [9] was 119%. For the same compound, the growth [10] was 124%, the growth [11] was 103% and the growth [12] was 95.2%. It also gave a growth [13] of 114%, a growth [14] of 104% and a growth [15] of 113%. For the same compound, the growth [16] was 100%, the growth [17] was 105% and the growth [18] was 104%. For the same compound, the growth [19] was 102%.

O=C(O)CCC(=O)OC(C1CO1)C(OC(=O)CCC(=O)O)C1CO1 (centres undefined) was tested, and the growth [1] was 102%, the growth [2] was 96.5% and the growth [3] was 112%. For the same compound, the growth [4] was 102%, the growth [5] was 103% and the growth [6] was 91%. The growth [7] was 97.4%, the growth [8] was 103% and the growth [9] was 99.9%. The growth [10] was 105%, the growth [11] was 103% and the growth [12] was 86.9%. For the same compound, the growth [13] was 130%, the growth [14] was 99.9% and the growth [15] was 105%. It also gave a growth [16] of 92.3%, a growth [17] of 95.2% and a growth [18] of 85%. The growth [19] was 98.9%.

With O=C(/C=C\c1ccc(O)cc1)c1ccccc1 the growth [1] was 102%, the growth [2] was 107% and the growth [3] was 101%. The growth [4] was 110%, the growth [5] was 113% and the growth [6] was -31.4% (active). The growth [7] was 94.2%, the growth [8] was 97.8% and the growth [9] was 98%. It also gave a growth [10] of 101%, a growth [11] of 99.2% and a growth [12] of 82.7%. It also gave a growth [13] of 92.4%, a growth [14] of 110% and a growth [15] of 90%. The growth [16] was 110%, the growth [17] was 92.3% and the growth [18] was 98%. It also gave a growth [19] of 72.8%.

N#CCCc1ccc(O)cc1 gave a growth [1] of 117%, a growth [2] of 102% and a growth [3] of 102%. The growth [4] was 104%, the growth [5] was 103% and the growth [20] was 108%. It also gave a growth [8] of 104%, a growth [9] of 114% and a growth [10] of 117%. The growth [11] was 100%, the growth [12] was 108% and the growth [13] was 116%. For the same compound, the growth [14] was 106%, the growth [15] was 110% and the growth [16] was 97.8%. For the same compound, the growth [17] was 99.4% and the growth [19] was 108%.
